Screening data from PubChem BioAssay.
A selection: hits, their analogues and other compounds. The true share with any hit is near 6.7%.
C diff HTS – inhibitors of Clostridium difficile growth. Clostridium difficile clinical isolate growth, OD600, 24 h; active compounds read low. growth activity, negative = inhibition, % at 16 µg/mL (by protocol). 86,000 tested, 0.25% active;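 active means mean growth activity at or below -80% and every replicate also at or below -80%; inconclusive means mean at or below -80% but some replicate above -80%; inactive means mean growth activity above -80%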;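 further: 0% = DMSO wells and -100% = levofloxacin 16 µg/mL wells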
T cruzi growth-1 – T. cruzi proliferation inhibition; T. cruzi beta-gal in NIH3T3, GalScreen luminescence, 90 h; inhibition, % at 8.34 µM; 77,000 tested, 5.9% active; AID 624255;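 active means mean inhibition above about 93%, with at least 55% of replicates each passing it, limit read from the data, passing the limit was not always enough; inconclusive means only one of those two conditions holds; inactive means neither condition holds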
Pf Dd2 growth – P. falciparum Dd2 growth inhibition. AID 1159554. activity change, % at 10 µM. 94,000 tested, 2.3% active. SYBR Green, 72 h; active compounds read low; in the data active means activity change below about -80%; inconclusive means no clear call, values can overlap the other calls
T cruzi growth-2 – Trypanosoma cruzi proliferation inhibition; 5,600 tested, 72% active; T. cruzi beta-gal in NIH3T3, GalScreen luminescence, 90 h; inhibition, % at 8.35 µM; shares compounds with T cruzi growth-1; AID 651739;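 active means mean replicate inhibition above about 95% and at least 55% of replicates individually reaching it, limit read from the data; inconclusive means only one of the two criteria is met; inactive means neither criterion is met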
T cruzi growth-3 – blocks T. cruzi growth in NIH3T3 host cells | shares compounds with T cruzi growth-1 | T. cruzi beta-gal in NIH3T3, GalScreen luminescence, 90 h | inhibition, % at 2.09 µM | 5,600 tested, 21% active | AID 651740;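 active means mean inhibition above about 95%, with at least 55% of replicates also reaching it, limit read from the data; inconclusive means meets just one of the two conditions; inactive means meets neither condition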;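 further: plate controls were neutral control median for no effect and positive control median for full effect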
3T3 cytotox – NIH/3T3 (mouse) viability loss. shares compounds with T cruzi growth-1. NIH/3T3 viability, CellTiter-Glo ATP luminescence, 90 h. cytotoxicity (signal decrease), % at 8.35 µM. 5,600 tested, 14% active. AID 651742;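 active means mean signal decrease across replicates above about 35% based on untreated-well scatter, with enough replicates individually passing, limit read from the data; inconclusive means no rule stated though some were filed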;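 further: 0% = median of neutral control wells and 100% = median of positive control wells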
3T3 cytotox 2 – cytotoxicity in mouse NIH/3T3 fibroblasts. 5,600 tested, 56% active. shares compounds with T cruzi growth-1. NIH/3T3 viability, CellTiter-Glo ATP luminescence, 90 h. AID 651744. inhibition, % at 24.9 µM;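 active means mean loss of cell viability signal at or above a set limit, and enough replicates individually reaching it; inconclusive means meets only the mean limit or only the replicate share; inactive means meets neither condition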;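 further: 0% = median of neutral control wells and 100% = median of positive control wells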
* = called active by the depositor; ? = inconclusive; nt = not tested or not shown; ! = a repeat was not active.

SMILES | C diff HTS | T cruzi growth-1 | Pf Dd2 growth | T cruzi growth-2 | T cruzi growth-3 | 3T3 cytotox | 3T3 cytotox 2
COc1ccc2c3c(n(C)c2c1)[C@@H](CO)N(Cc1ccncc1)CC31CCN(C(=O)C2CC2)CC1 | nt | nt | 19 | nt | nt | nt | nt
CC(C)CC#Cc1ccc2c(c1)O[C@H](CN(C)Cc1ccccn1)[C@@H](C)CN([C@H](C)CO)S2(=O)=O | 12 | 124* | -57 | 106* | 94 | 22 | 106*
CC(C)CC#Cc1ccc2c(c1)O[C@H](CN(C)C(=O)NC(C)C)[C@H](C)CN([C@@H](C)CO)S2(=O)=O | 0 | 73 | -28 | nt | nt | nt | nt
C/C=C/c1ccc2c(c1)O[C@H](CN(C)Cc1cccc(F)c1)[C@@H](C)CN([C@@H](C)CO)S2(=O)=O | 28 | nt | -20 | nt | nt | nt | nt
CNC[C@H]1OCCCC[C@H](C)Oc2ccc(NS(=O)(=O)c3ccccc3)cc2C(=O)N([C@H](C)CO)C[C@@H]1C | -5 | -24 | 14 | nt | nt | nt | nt
Cc1cccc(-c2ccc([C@H]3[C@@H](CO)N4CCCCN(S(=O)(=O)c5cccc(C)c5)C[C@H]34)cc2)c1 | 36 | 100* | -85* | 88 | 106* | 50* | 103*
OC[C@@H]1[C@H](c2ccccc2)C2(CN(Cc3ccccc3)C2)N1Cc1ccncc1 | 4 | nt | -53 | nt | nt | nt | nt
COc1cccc(S(=O)(=O)Nc2ccc3c(c2)[C@H]2C[C@H](CC(=O)NCc4ccc(Cl)cc4)O[C@@H](CO)[C@H]2O3)c1 | nt | 146* | -3 | 108* | 36 | -2 | 8
C[C@@H]1CCCCO[C@H](CN(C)Cc2ccc(Cl)c(Cl)c2)[C@@H](C)CN([C@@H](C)CO)C(=O)c2cc(NC(=O)NC3CCCCC3)ccc2O1 | 3 | nt | -46 | nt | nt | nt | nt
COc1ccc(CN2CC3(CCN(C(=O)C4CCC4)CC3)c3c(n(C)c4cc(OC)ccc34)[C@@H]2CO)cc1 | 3 | nt | -30 | nt | nt | nt | nt
Cc1ccc(S(=O)(=O)N(C)C[C@@H]2Oc3ccc(NC(=O)Nc4c(C)noc4C)cc3C(=O)N([C@H](C)CO)C[C@@H]2C)cc1 | -3 | 7 | -7 | nt | nt | nt | nt
CO[C@@H]1CN(C)C(=O)c2cc(NS(C)(=O)=O)ccc2OC[C@@H](C)N(S(=O)(=O)CC(F)(F)F)C[C@H]1C | nt | 23 | -12 | nt | nt | nt | nt
COc1cccc(C#Cc2cnc3c(c2)C(=O)N([C@H](C)CO)C[C@@H](C)[C@H](CN(C)C)O3)c1 | 8 | 102* | -50 | 102* | 44 | 29 | 105*
COc1ccc(S(=O)(=O)N(C)C[C@H]2OCCCC[C@@H](C)Oc3ccc(NC(=O)CCC(F)(F)F)cc3C(=O)N([C@@H](C)CO)C[C@@H]2C)cc1 | 1 | 80 | -58 | nt | nt | nt | nt
C[C@H]1CCCCO[C@@H](CN(C)S(=O)(=O)c2ccc(F)cc2)[C@@H](C)CN([C@@H](C)CO)C(=O)c2cc(NS(=O)(=O)c3ccc(F)cc3)ccc2O1 | 2 | 119* | -48 | 105* | 33 | -13 | -17
CN(C)c1ccc2c(c1)[C@H]1C[C@H](CC(=O)NCc3ccccc3)O[C@H](CO)[C@H]1O2 | nt | 51 | -53 | nt | nt | nt | nt
Cc1ccc(S(=O)(=O)Nc2ccc3c(c2)C(=O)N([C@@H](C)CO)C[C@H](C)[C@H](CN(C)Cc2ccc4c(c2)OCO4)OCCCC[C@@H](C)O3)cc1 | -4 | 31 | -70 | nt | nt | nt | nt
COc1ccc(C#Cc2cnc3c(c2)C(=O)N([C@@H](C)CO)C[C@H](C)[C@@H](CN(C)C(=O)Nc2cccc(OC)c2)O3)cc1 | -7 | 42 | -5 | nt | nt | nt | nt
CCCC#Cc1ccc2c(c1)O[C@H](CN(C)C(=O)c1ccccc1F)[C@H](C)CN([C@@H](C)CO)S2(=O)=O | 12 | 88 | -72 | nt | nt | nt | nt
C[C@@H]1CCCCO[C@@H](CN(C)Cc2ccc3c(c2)OCO3)[C@@H](C)CN([C@@H](C)CO)C(=O)c2cc(NS(=O)(=O)c3ccc(F)cc3)ccc2O1 | nt | 115* | -36 | 102* | 50 | 25 | 94*
C[C@@H]1CCCCO[C@@H](CN(C)S(=O)(=O)c2cccs2)[C@H](C)CN([C@@H](C)CO)C(=O)c2cc(NC(=O)Nc3ccc(F)cc3)ccc2O1 | 4 | 65 | -23 | nt | nt | nt | nt
O=C(C1CC1)N1CC2(C1)[C@@H](c1ccccc1)[C@@H](CO)N2CCC(F)(F)F | -1 | nt | 10 | nt | nt | nt | nt
O=C1CNC[C@@H]2[C@H](c3ccc(-c4ccccc4F)cc3)[C@@H](CO)N12 | 0 | nt | -16 | nt | nt | nt | nt
O=C(C[C@@H]1CC[C@@H]2[C@H](COC[C@@H](O)CN2C(=O)Nc2cc(Cl)cc(Cl)c2)O1)N1CCCCC1 | nt | 79 | 6 | nt | nt | nt | nt
Cc1ccc(S(=O)(=O)Nc2ccc3c(c2)C(=O)N([C@@H](C)CO)C[C@H](C)[C@H](CN(C)S(=O)(=O)c2ccccc2)OCCCC[C@@H](C)O3)cc1 | -4 | 105* | -52 | 106* | 94 | 11 | 53*
SMILES | C diff HTS | T cruzi growth-1 | Pf Dd2 growth | T cruzi growth-2 | T cruzi growth-3 | 3T3 cytotox | 3T3 cytotox 2
COc1ccc(C#Cc2ccc3c(c2)[C@H]2[C@H](CCN2C(=O)c2ccncc2)[C@H](CO)N3)cc1 | 53 | 101* | -60 | 107* | 61 | 26 | 38*
COc1cccc(NC(=O)Nc2ccc3c(c2)C(=O)N(C)C[C@@H](OC)[C@@H](C)CN(C)[C@@H](C)CO3)c1 | 0 | -56 | -28 | nt | nt | nt | nt
O=S(=O)(Cc1ccccc1)N1CCCCN2[C@H](C1)[C@@H](c1ccc(-c3ccccc3)cc1)[C@@H]2CO | -10 | 115* | -18 | 101* | 89 | 22 | 96*
C[C@@H]1CN([C@H](C)CO)S(=O)(=O)c2ccc(C3=CCCC3)cc2O[C@H]1CN(C)S(C)(=O)=O | nt | -24 | -5 | nt | nt | nt | nt
CCS(=O)(=O)N1CCCCN2[C@H](CO)[C@@H](c3ccc(C#Cc4ccccc4OC)cc3)[C@H]2C1 | -2 | 122* | -8 | 101* | 51 | 45* | 85*
C[C@H](CO)N1C[C@H](C)[C@H](CN(C)C(=O)c2ccccc2)Oc2cc(/C=C/c3ccccc3)ccc2S1(=O)=O | 3 | 127* | -78 | 101* | 78 | 24 | 14
Cc1cc(C(=O)Nc2cccc3c2O[C@H](CN(C)Cc2ccc(C(=O)O)cc2)[C@H](C)CN([C@@H](C)CO)C3=O)n(C)n1 | 0 | nt | 10 | nt | nt | nt | nt
C/C=C/c1ccc2c(c1)O[C@H](CN(C)Cc1ccncc1)[C@H](C)CN([C@@H](C)CO)S2(=O)=O | 0 | 79 | -12 | nt | nt | nt | nt
CN1C(=O)c2cc(NC(=O)c3cccc(F)c3)ccc2OC[C@@H]2O[C@H](CC(=O)NCC3CCCCC3)CC[C@@H]21 | 3 | 117* | nt | 94 | 34 | 43*! | 85*
Cc1ccccc1S(=O)(=O)N1CCCCN2[C@H](CO)[C@H](c3ccc(-c4cncnc4)cc3)[C@@H]2C1 | 3 | 112* | 0 | 101* | -1 | 5 | 2
CO[C@@H]1CN(C)C(=O)c2ccc(NS(C)(=O)=O)cc2OC[C@@H](C)N(CC2CCCCC2)C[C@H]1C | nt | 1 | -6 | nt | nt | nt | nt
C[C@H](CO)N1C[C@H](C)[C@@H](CN(C)C(=O)NC2CCCCC2)OCCCC[C@H](C)Oc2ccc(NC(=O)Nc3ccc(C(F)(F)F)cc3)cc2C1=O | -1 | 92 | -3 | nt | nt | nt | nt
